# Shown are actives, neighbours in structure and some others; about 2.2% of the full set was active somewhere.
# M1 ag: activates human CHRM1 receptor; P11229; CHO-K1 hM1, Fluo-8 calcium fluorescence, agonist mode; 0% DMSO, 100% acetylcholine EC100; activation, % at 3 µM; 360,000 tested, 0.33% active; AID 588814;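 active means activation above the run's mean compound activation plus 3 SD, cut at about 16% in these data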;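 further: peak over basal fluorescence ratio within a 140 s kinetic read after compound addition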
# CHRM1 antagonist: human CHRM1 antagonism. CHO-K1 hM1, Fluo-8 calcium fluorescence, ACh EC80 antagonist. inhibition, % at 3 µM. 360,000 tested, 1.3% active;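 active means percent inhibition above its own plate's cutoff, namely the mean of that plate's compound wells plus 3 SD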;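 further: peak over basal fluorescence ratio during 140 s after agonist addition; 0% = ACh EC80 plus DMSO and 100% = DMSO alone without agonist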
# M4 ag: CHRM4 agonism in calcium assay | P08173 | activation, % at 3 µM | 360,000 tested, 0.14% active | CHO-K1 hM4/Gqi5, Fluo-8 calcium fluorescence; vehicle 0%, full acetylcholine response 100% | AID 624127;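 active means activation above the run mean over all test wells plus 3 SD, cut at about 32% in these data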;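 further: peak over basal fluorescence ratio per well then scaled between controls; 0% = DMSO wells and 100% = acetylcholine at EC100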
# Target sequence (P08173 whole entry, looked up): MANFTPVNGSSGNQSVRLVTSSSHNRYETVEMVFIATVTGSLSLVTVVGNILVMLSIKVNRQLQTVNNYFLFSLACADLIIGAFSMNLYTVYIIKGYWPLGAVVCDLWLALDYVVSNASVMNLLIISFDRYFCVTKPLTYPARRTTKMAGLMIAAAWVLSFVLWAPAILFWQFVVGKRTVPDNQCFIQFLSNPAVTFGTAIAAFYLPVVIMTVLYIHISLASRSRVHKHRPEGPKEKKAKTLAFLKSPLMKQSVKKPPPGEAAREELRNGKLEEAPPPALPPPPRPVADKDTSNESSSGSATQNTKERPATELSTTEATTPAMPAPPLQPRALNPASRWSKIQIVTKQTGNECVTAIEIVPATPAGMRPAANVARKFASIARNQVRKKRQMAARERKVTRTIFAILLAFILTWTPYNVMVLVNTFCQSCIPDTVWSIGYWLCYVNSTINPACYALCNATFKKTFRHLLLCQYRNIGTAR
# CHRM1 PAM: potentiates human M1 receptor response to acetylcholine. 360,000 tested, 0.088% active. P11229. CHO-K1 hM1, Fluo-8 calcium fluorescence, ACh EC20; 0% = ACh EC20, 100% = maximal ACh. AID 588819. activation, % at 3 µM; in the data active means activation above about 19%, passing the limit was not always enough
# CHRM4 PAM: CHRM4 positive allosteric modulation; P08173; 360,000 tested, 0.4% active; CHO-K1 hM4/Gqi5, Fluo-8 calcium fluorescence, ACh EC20; 0% = ACh EC20, 100% = maximal ACh; AID 624126; activation, % at 3 µM;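 active means activation above its plate's cutoff, the mean activation of sample wells plus 3 SD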
# M4 antag: antagonists of human muscarinic M4 receptor (CHRM4); P08173; CHO-hM4 cells, ACh EC80, Fluo-8 calcium fluorescence; inhibition, % at 3 µM; 360,000 tested, 0.73% active;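 active means inhibition above its plate's cutoff, the mean inhibition of sample wells plus 3 SD, cut at about 27% in these data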;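 further: 0% = acetylcholine EC80 with DMSO and 100% = DMSO without agonist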
# * = called active by the depositor; ! = a repeat was not active.
SMILES,M1 ag,CHRM1 antagonist,M4 ag,CHRM1 PAM,CHRM4 PAM,M4 antag
Cc1cccc(C)c1NC(=O)c1cc(S(=O)(=O)N2CCc3ccccc32)cn1C,-4.6,-1.4,2.3,-3.7,-2.1,0.2
O=C(c1[nH]c(C(F)(F)F)nc1-c1ccccc1)N1CCN(c2ncc(C(F)(F)F)cc2Cl)CC1,12.5,-4.5,37.2*,-6.8,-8.1,22.4
O=C(NC1CCCCCC1)c1cccc(N2CCCC2=O)c1,-3.5,6.3,0.6,-13.3,-4.8,5.3
CCc1cc2c(N=Nc3c(O)[nH]c4ccccc34)ncnc2s1,-8.3,-6.8,0.1,3.0,-3.1,10.6
Cc1cc(C)cc(OCC(=O)Nc2ccc(N3CCN(C(=O)c4ccco4)CC3)cc2)c1,-1.1,32.9*,26.6,-22.9,-17.6,32.1*
CCOc1ccc(S(=O)(=O)Nc2nc3ccccc3nc2-n2ccc(=NC(=O)c3ccccc3C)cc2)cc1,21.4*,25.8,13.8,-9.4,-19.5,8.8
Cc1c(C(=O)OCC(=O)NC(C)c2ccccc2)oc2ccccc12 (stereo not given),-0.4,-15.1,2.9,8.1,1.4,-2.8
CN(Cc1ccccc1)CC(O)CN(C)Cc1ccccc1,18.4*,5.2,0.8,-5.3,-0.6,-6.8
O=C(NCc1cccc(F)c1)c1cccc2c1C(=O)c1ccc(N3CCCC3)cc1S2(=O)=O,26.6*,33.0*,79.7*,-18.0,-16.2,12.7
Cc1ccc(/C=N/N2CCN(Cc3cccc4ccccc34)CC2)o1,-2.1,-8.5,-3.0,7.5,2.1,29.5*
Cc1ccc([C@H]2C[C@@H](O)[C@H](n3cc(C4CC4)nn3)CN2Cc2cccs2)cc1,-4.5,6.8,-0.3,-3.8,16.8*,-28.5
O=C(c1ccc2nc[nH]c2c1)N1CCN(c2ncc(C(F)(F)F)cc2Cl)CC1,10.7,0.7,7.3,25.6*,12.1,7.3
O=C(C1CCCO1)N1CCN(C(c2ccccc2)c2ccccc2)CC1 (stereo not given),-10.5,2.3,0.3,-3.1,-6.9,1.7
CN1CCCN(S(=O)(=O)c2ccccc2)CC1,-11.5,33.1*,1.0,-21.8,0.8,6.1
Cc1sc2ncnc(N3CCCCC3)c2c1C,-1.0,-6.8,3.0,6.2,7.6,-5.9
Cc1nc2cc(NC(=O)Nc3cccc4ccccc34)ccc2n1C,-7.0,-5.3,3.1,6.3,6.8,-3.5
CCOC(=O)C1CCN(Cc2ccc(C(=O)OC)cc2)CC1,43.1*,67.1*,1.1,-19.9,-11.1,16.1
CCN(CC)CCC(O)(c1ccccc1)C1CCCCC1 (stereo not given),-10.0,100.2*,0.2,-29.9,-16.0,84.6*
CCc1ccc(S(=O)(=O)NCc2ccc(C(=O)NCCN(Cc3ccccc3)C(C)C)cc2)cc1,-4.5,67.9*,12.4,-33.4,-15.2,24.1
O=C(N/N=C/c1ccc([N+](=O)[O-])o1)C(=O)Nc1ccc(C(=O)O)cc1,-0.3,-21.1,0.3,13.1,5.8,1.1
COc1ccccc1NC(=O)c1cc2c(=O)n(C)c3ccccc3c2n1C,-5.6,92.7*,9.6,-18.9,-22.4,53.7*
Cc1ccc(S(=O)(=O)N2CCCN(C)CC2)cc1,-9.2,-11.0,0.9,7.2,3.8,-2.6
NC(Cc1ccc(OC(F)F)cc1)C(=O)O (stereo not given),-2.9,-10.3,-0.3,4.6,-5.2,5.0
COc1ccc(Nc2nnc(Cc3ccncc3)c3ccccc23)c(OC)c1,51.5*,4.1,0.7,2.6,2.2,7.7
CC(=O)c1sc(Nc2ccc(Oc3ccccc3)cc2)nc1C,-5.7,11.4,7.1,-16.9,-15.2,33.6*
SMILES,M1 ag,CHRM1 antagonist,M4 ag,CHRM1 PAM,CHRM4 PAM,M4 antag
COc1ccc(-c2sc3cc4c(cc3c2-c2ccc(OCCN3CCCCC3)cc2)OCO4)cc1,-4.5,-4.2,0.6,1.1,-7.6,0.2
CC(C)CN(CCCNC(=O)CN1C(=O)CSc2ccc(S(=O)(=O)N3CCOCC3)cc21)CC(C)C,-5.6,4.0,0.8,0.8,-0.5,1.6
O=c1c2cn(Cc3ccccc3)c3ccccc3c-2nn1Cc1ccc(F)cc1Cl,20.1*,-9.1,0.6,30.7*,-2.0,15.5
COc1cccc(OC(=O)N2CCOCC2)c1,-2.9,-3.3,0.3,0.8,-4.4,-0.6
COC(=O)c1oc2c(c1C)C1(CCC2)SCCS1,-5.5,30.5*,-0.8,-21.0,-2.9,-19.2
Cc1cccc(NC(=O)c2cccc(S(=O)(=O)N3CCCCC3)c2)c1,-7.3,-8.3,2.6,-0.1,-1.6,-7.2
Clc1ccc(SCCOCCN2CCOCC2)cc1,-8.5,23.3,-0.5,-9.9,-4.8,1.9
COc1ccc(-c2cc(C(=O)Nc3cc(OC)cc(C(=O)Nc4cccc(C(F)(F)F)c4)c3)[nH]n2)cc1,0.7,41.0*!,4.8,-10.7,-0.6,-9.4
COc1cc(CN(C)CC2CCCN(CCc3ccccc3F)C2)cc(Cl)c1OC (stereo not given),-9.8,73.5*,2.4,-26.8,-15.8,0.9
OC1CCN(Cc2ccc(OCc3ccccc3)cc2)CC1,-10.7,15.8,1.9,-14.8,-10.1,10.8
COc1ccc(C2=NS(=O)(=O)N(C)C(C(=O)N3CCOCC3)=C2)cc1,-2.1,4.3,4.8,-11.2,-8.1,0.2
CCCCCCN1C[C@H](n2cc(-c3ccc(F)cc3)nn2)[C@@H](O)C[C@@H]1c1ccc(C)cc1,3.0,19.5*,1.0,-10.1,2.5,0.1
O=C(Nc1cccc(-c2nc3ccccc3s2)c1)c1cccs1,-10.9,29.9*,5.3,-5.5,-6.9,-2.5
C=CCNC(=O)CSc1nc2sc3c(c2c(=O)n1CCC)CCC3,-9.7,-5.4,1.2,2.4,6.6,-5.8
O=C1CC(=Nc2ccc([N+](=O)[O-])cc2)NN1c1c(Cl)cc(Cl)cc1Cl,-1.3,-19.2,1.0,16.6,1.1,1.6
O=C(c1ccccc1)c1ccc(OCCCCN2CCCCC2)cc1,-5.8,15.9,0.7,-23.5,-9.5,11.4
COc1cc(/C=C2/SC(=S)N(CC3CCCO3)C2=O)ccc1O (stereo not given),14.2,18.6,32.7*,-5.3,-24.8,17.9
CCN(CC)c1nc2c(s1)C(=O)NCCC2,-12.1,5.7,2.1,-1.4,1.2,5.8
CN(C)CCCOc1ccc(Cl)cc1Br,-8.4,3.1,1.5,-5.0,1.2,-3.2
O=C(N/N=C/c1c(F)cccc1Cl)C1CC1,-2.0,0.2,0.5,5.3,1.6,3.3

# Assay outcomes (PubChem)
